Source: PubChem BioAssay (National Center for Advancing Translational Sciences (NCATS))
Tau fluor counter = counter-screen for tau fibril formation inhibitors; tau K18 P301L Alexa594 fluorescence, heparin fibrillization; Potency, µM (doses to about 57.7 µM), without a hit: at the top dose activity change, negative = decrease; 280,000 tested, 0.93% active; AID 1463; note: potency is the fitted concentration of half-maximal effect; nearly all actives have a fitted effect of over 55% in size
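Human tau K18 P301L (15 uM unlabeled, 0.24 uM Alexa 594-labeled) in 100 mM sodium acetate pH 7 with 20 uM heparin, 6 hr at 37 C. ThT 30 uM added, 1 hr ambient; Alexa 594 FP and total fluorescence read at 555/632 nm.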
Tau FP inhib = blocks human tau fibril formation measured by polarization. P10636. K18 P301L tau heparin fibrillization, Alexa594 FP, 6 h. Potency, µM (top dose mostly 57.7 µM), for inactives: at the top dose activity, negative = inhibition, most hits filed as inhibitors. 280,000 tested, 0.39% active; note: potency is the fitted concentration of half-maximal effect; nearly all actives have a fitted effect of over 55% in size
Target sequence (P10636 561-689 P618L limits assumed): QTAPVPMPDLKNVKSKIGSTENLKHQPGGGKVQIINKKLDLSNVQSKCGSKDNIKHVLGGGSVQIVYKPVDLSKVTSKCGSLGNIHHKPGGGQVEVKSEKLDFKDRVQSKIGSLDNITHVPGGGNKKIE
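Compound effects on tau fibrillization are measured by Alexa 594 fluorescence polarization (ex 555, em 632 nm). K18 P301L tau is used at 15 uM with 0.24 uM labeled tracer, and 20 uM heparin induces aggregation over 6 hr at 37 C.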
Coupling enz = counter-screen for Giardia aldolase inhibitors: coupling enzyme system. coupling enzyme system counterscreen, AmpLite Red fluorescence. activity change, negative = inhibition, % at 58.2 µM, hits read low. 290,000 tested, 0.67% active. AID 2472; in the data active = activity change below about -30%
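Activity here indicates interference with the coupling reaction, not aldolase inhibition. Compounds at 57.5 uM final met coupling enzymes for 10 min at RT; substrate and AmpLite Red detection followed, with a 525/598 nm fluorescence read after 20 min.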
Tau fibril ThT = blocks human tau fibril formation measured by thioflavin T | P10636 | recombinant tau K18 P301L (four-repeat tau fragment), heparin-induced fibrillization, ThT fluorescence | Potency, µM (top dose mostly 57.4 µM), for inactives: at the top dose activity, negative = inhibition, hits mostly inhibitors | 270,000 tested, 2.1% active | AID 1460; note: potency is the fitted concentration of half-maximal effect; nearly all actives have a fitted effect of over 55% in size
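Aggregation was driven by heparin (20 uM final) acting on recombinant tau […] bearing P301L in 100 mM sodium acetate pH 7; fibrils were detected with Thioflavin T.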
* = called active by the depositor; ? = inconclusive; nt = not tested or not shown; ! = repeats disagree; [ ] = remark or other dose. The list is not random: actives were taken first. Their share in the collection is about 2.7%. Unless noted, calls come from the whole dose curve; as a rule, active = well fitted curve in the direction sought with a large enough effect; inconclusive = small, poorly fitted or top-dose-only effect, or another doubt; inactive = no such curve, though single readings can be large; an effect the other way counts as inactive or inconclusive. % is set by controls: 0 for no effect and ±100 for the full control effect.

SMILES | Tau fluor counter | Tau FP inhib | Coupling enz | Tau fibril ThT
COc1ccc(S(=O)(=O)N2CN(Cc3ccco3)c3nc4ccccc4nc32)cc1 | -30% | ? | -3 | 22µM*
COc1ccccc1/C=N/N1CCN(c2ccc(Cl)cc2)CC1 | nt | nt | -4 | nt
CCc1c2c(nc3c(C(C)C)cccc13)-c1cccc(=O)n1C2 | -15% | -6% | 1 | ?
CCOC(=O)CCN1C(=O)[C@H]2[C@H]3[C@H](O)[C@H](O)C/C(=N/NC(=O)OCC)[C@@H]3CC[C@@H]2C1=O | -26%[11.6 µM] | -16%[11.6 µM] | 1 | -17%[11.5 µM]
O=[N+]([O-])c1ccc(N=Nc2ccc(O)cc2O)cc1 | 14µM*[quencher] | -13% | 3 | 2.5µM*
Cc1ccc(CNc2ccc3c(c2)OCO3)c(C)c1 | ? | ? | -37* | 13µM*
CCCc1ccc(Oc2cn[nH]c2-c2ccc(O)cc2O)cc1 | 6.3µM*[quencher] | ? | 0 | ?
COc1ccc(-c2nc3ccccc3o2)cc1NC(=O)c1ccc(N2CCC(C)CC2)c([N+](=O)[O-])c1 | -14% | -7% | nt | ?
CC(=O)Oc1cc2oc(=O)c3c(c2cc1Cl)CCC3 | ? | 18µM* | -4 | 14µM*
Cc1c(/C=N/Nc2nc3ccccc3[nH]2)c2ccccc2n1C | 14µM*[quencher] | 18% | -4 | nt
COc1cc(/C=N/Nc2ccccc2[N+](=O)[O-])cc(OC)c1O | 0% | 5% | 1 | 9%
Cc1ccc(C2C(C#N)=C(N)SC(N)=C2C#N)o1 | ? | 18µM* | -25 | 14µM*
CC1=CC(C)(C)Nc2ccc(OC(=O)CN3C(=O)c4ccccc4C3=O)cc21 | 16µM*[quencher] | -1% | -2 | ?
Cc1ccc(C(c2cccc(Br)c2)c2c(C)[nH]c3ccccc23)s1 (configuration not stated) | 5.6µM*[quencher] | ? | nt | ?
COc1ccccc1NC(=O)c1sc2nc3c(cc2c1N)CCCCCC3 | ? | -9% | nt | ?
CCOc1ccccc1C(=O)N1CCCCC1CCN1CCOCC1 (configuration not stated) | -3% | 4% | nt | 3%
CC(=O)O[C@@]1(C(C)=O)CCC2C3CC(C)C4=CC(=O)CC[C@@]4(C)C3CC[C@]21C (some centres not stated) | -5% | -3% | 0 | -3%
Cc1ccc(C(=O)NCCn2c(N)c(C#N)c3nc4ccccc4nc32)cc1 | -14% | -3% | -1 | -5%
COC(=O)[C@@]1(Cc2ccc(F)cc2)[C@H]2c3cc(C(=O)N(C)C)n(Cc4cc(F)c(F)c(F)c4)c3C[C@H]2CN1C(=O)c1ccccc1 | -5% | -2% | 6 | 2%
Cc1cc(=O)n(CC(=O)N2CCCc3ccccc32)c2c1c(C)nn2-c1cccc(F)c1 | 2% | 5% | nt | 2%
O=[N+]([O-])c1ccccc1/C=C\C=N\N1CCN(c2ccccc2)CC1 | ? | 14% | 2 | 13µM*
COc1ccc(C(=O)/C=C/c2ccc(O)cc2)cc1 | -23% | ? | 8 | ?
CC(C)C1N(C(=O)N2CCOCC2)CCN1S(=O)(=O)c1ccccc1 (configuration not stated) | nt | nt | -3 | nt
Cc1nnc(N/N=C/c2ccc(Br)cc2)n1N | nt | nt | 0 | nt
Cc1cccc(NC(=O)CCn2cnc3ccccc3c2=O)c1 | 10% | -1% | nt | 6%
SMILES | Tau fluor counter | Tau FP inhib | Coupling enz | Tau fibril ThT
COc1cc(NC(=O)C2Cc3ccccc3N2C(=O)c2ccccc2)cc(OC)c1 (configuration not stated) | -25% | -1% | nt | -3%
CCN1/C(=C/C=C/c2oc3ccc(-c4ccccc4)cc3[n+]2CC)Oc2ccc(-c3ccccc3)cc21 | 4µM*[fluorescent] | ? | -1 | ?
O=[N+]([O-])c1cc(Cl)cc(/C=N/NC(=S)Nc2ccc(S(=O)(=O)N3CCOCC3)cc2)c1O | ? | 6% | 1 | 10µM*
CN(C)S(=O)(=O)c1cccc(NC(=O)COC(=O)c2cc(-c3cccc(Br)c3)nc3ccccc23)c1 | ? | 13µM* | 1 | 9%
CCC(C)NC(=O)CSc1nnc(-c2ccc(C)cc2)c(-c2ccc(C)cc2)n1 (configuration not stated) | 1% | 6% | nt | -5%
O=[N+]([O-])c1ccc(N2CCCC2)cc1NC1CC1 | -17% | -6% | -1 | 14µM*
COc1ccc(Nc2ccc(OC)cc2)cc1 | ? | ? | -41* | 10µM*
COc1ccc2[nH]c(=O)c(CN(Cc3cccs3)C(=S)Nc3cccc(C)c3)cc2c1 | ? | ? | -2 | -7%
CCN(Cc1ccccc1)S(=O)(=O)c1ccc(N2CCCCS2(=O)=O)cc1 | -8% | 10% | nt | -1%
Cc1c(/C=N/Nc2ccc(F)cc2)c(O)n(C)c(=O)c1C#N | -27% | ? | -23 | 14µM*
O=C(Nc1cc(S(=O)(=O)N2CCOCC2)ccc1N1CCCC1)c1ccc2c(c1)S(=O)(=O)c1ccccc1C2=O | ? | ? | 5 | 25µM*
Cc1ccc(N2CCN(c3nc4ccc(C(=O)c5ccccc5)cc4n4cnnc34)CC2)c(C)c1 | -15% | -4% | nt | 2%
COc1ccc([C@@H]2CNC(=O)C2)cc1OC1CCCC1 | -5% | ? | -3 | -9%
CCNc1ncc2nc(-c3cccc(C#N)c3)c(=O)n(C)c2n1 | nt | nt | -3 | nt
CCOc1cc(-c2nc3ccccc3s2)ccc1O | 20µM*[quencher] | 5% | 0 | ?
COc1ccc(Cc2nc3ccccc3n2Cc2ccccc2F)cc1 | -13% | -3% | nt | ?
COc1cccc(/C=N/NC(=O)c2c(C)nc3ccc(Br)cn23)c1 | 1% | -1% | -33* | -7%
COc1cc(/C=C(/C(=O)c2cccs2)c2nc3ccccc3[nH]2)cc(OC)c1O | ? | -2% | -5 | 14µM*
COc1ccccc1NC(=O)c1ccccc1Nc1ccccc1 | nt | nt | -3 | nt
Cc1cc2c(C)nc(N/N=C/c3ccc([N+](=O)[O-])cc3)nc2o1 | -11% | 4% | -3 | 3.2µM*
O=C(c1ccc2c(c1)N(Cc1cccc(Cl)c1)C(=O)c1ccccc1S2(=O)=O)N1CCC(Cc2ccccc2)CC1 | -11% | -13% | nt | -12%
O=C1C(Cl)=C(Nc2ccccc2)C(=O)c2ccccc21 | 3.5µM*[quencher] | ? | -33* | 3.2µM*
N#Cc1ncc(-c2ccc3c(c2)OCCOCCOCCOCCOCCO3)nc1C#N | -10% | ? | 3 | 22µM*
Cc1cccc(NC(=O)c2ccc(NCCc3ccccc3)c([N+](=O)[O-])c2)c1 | -9% | -13% | -3 | -11%
O=C(Nc1ccc2nc(SCCOc3ccccc3)sc2c1)c1cccs1 | ? | ? | nt | 2%
COc1ccc(-n2c(NC(=O)c3ccc(Br)o3)c(C#N)c3nc4ccccc4nc32)cc1 | ? | -12% | -16 | 14µM*
CCOC(=O)CN1C(=O)C(O)(c2c(C)[nH]c3ccccc23)c2ccccc21 (configuration not stated) | -30% | 16% | -30* | ?
Cc1cc2cc(C(c3nnnn3Cc3ccco3)N3CCc4ccccc43)c(=O)[nH]c2cc1C (configuration not stated) | -28% | ? | -13 | 25µM*
